Screens deposited in PubChem by several laboratories.
MEKK2 mut-MEK5 = signal of MEK5 binding to mutant human MEKK2 PB1 domain | bead flow cytometry, Alexa488-MEK5 binding to MEKK2 mutant | percent response, % at 10 µM | actives 0.35% (n = 290,000) | AID 1530; in the data active = percent response above about 24%, passing the limit was not always enough
MEKK2wt PB1 HTS = raises or lowers MEK5 binding to wildtype human MEKK2 PB1 domain; Q9Y2U5; bead flow cytometry, Alexa488-MEK5 binding to MEKK2 WT; actives lie on both sides; binding response (% of control), % at 10 µM; actives 1.1% (n = 290,000); AID 1531; in the data active = binding response below about 67% or above about 130%
SKN-1 inh = C. elegans SKN-1 inhibition. C. elegans VP596 Pgst-4::GFP/RFP ratio, acrylamide-induced, 24 h. inhibition, % at 21.8 µM. actives 0.49% (n = 360,000). AID 624304;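 active = interference check ratio from 0.5 to 1.5 plus GFP to RFP signal ratio inhibition reaching or exceeding a fixed threshold, cut at about 30% in these data, passing the limit was not always enough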
MEKK3 PB1 HTS = raises or lowers MEK5 binding to the human MEKK3 PB1 domain; Q99759; bead-based flow cytometry, Alexa488-MEK5 binding to MEKK3; actives lie on both sides; 0 = blocked by unlabeled MEK5, 100 = vehicle; binding response (% of control), % at 10 µM; actives 1.4% (n = 290,000); AID 1529;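 active = binding response more than 3 SD above or below the average of its plate-row segment, actives on both sides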;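 note: Alexa488 bead fluorescence after subtracting the streptavidin-only scavenger bead signal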
NRP1-CendR mod = NRP-1/CendR interaction modulation; O14786; FAM-RPARPAR peptide binding to NRP-1, fluorescence polarization; inhibition, % at 25 µM; actives 0.85% (n = 360,000);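 active = inhibition or corrected inhibition above about 18%, plus a signal ratio from 0.5 to 1.5, limit read from the data, passing the limit was not always enough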
Target sequence (O14786 whole entry, looked up): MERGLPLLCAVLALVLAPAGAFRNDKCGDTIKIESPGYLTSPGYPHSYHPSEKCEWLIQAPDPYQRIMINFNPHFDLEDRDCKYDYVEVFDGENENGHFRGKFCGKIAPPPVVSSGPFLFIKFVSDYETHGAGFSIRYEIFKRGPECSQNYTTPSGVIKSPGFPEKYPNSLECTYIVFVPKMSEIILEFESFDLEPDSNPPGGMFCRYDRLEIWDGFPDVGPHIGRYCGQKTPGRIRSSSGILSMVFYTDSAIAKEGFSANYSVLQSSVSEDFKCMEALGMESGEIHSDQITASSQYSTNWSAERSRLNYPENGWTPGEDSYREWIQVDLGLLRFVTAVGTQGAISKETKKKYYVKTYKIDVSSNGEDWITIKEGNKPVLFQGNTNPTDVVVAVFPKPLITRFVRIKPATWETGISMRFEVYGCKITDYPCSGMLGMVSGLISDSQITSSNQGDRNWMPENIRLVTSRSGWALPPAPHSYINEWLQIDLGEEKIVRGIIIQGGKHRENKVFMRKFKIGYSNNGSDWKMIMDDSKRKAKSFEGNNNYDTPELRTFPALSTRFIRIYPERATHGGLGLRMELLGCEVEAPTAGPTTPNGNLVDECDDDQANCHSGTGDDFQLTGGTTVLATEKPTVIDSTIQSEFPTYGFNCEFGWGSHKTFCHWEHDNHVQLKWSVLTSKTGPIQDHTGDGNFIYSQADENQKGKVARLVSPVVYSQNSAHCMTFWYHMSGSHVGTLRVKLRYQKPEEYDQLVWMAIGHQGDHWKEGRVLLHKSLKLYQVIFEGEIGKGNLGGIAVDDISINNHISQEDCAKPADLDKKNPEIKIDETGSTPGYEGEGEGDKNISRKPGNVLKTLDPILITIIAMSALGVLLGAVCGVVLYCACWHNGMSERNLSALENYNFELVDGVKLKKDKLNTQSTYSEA
MEKK2wt confirm = raises or lowers MEK5 binding to wildtype human MEKK2, retest. AID 1892. bead flow cytometry, Alexa488-MEK5 binding to MEKK2 WT; actives lie on both sides. shares compounds with MEKK3 PB1 HTS. binding response (% of control), % at 10 µM. actives 2.4% (n = 5,900); in the data active = binding response below about 16% or above about 210%; inactive = in between
MEKK2mut confirm = signal of MEK5 binding to mutant human MEKK2, retest; shares compounds with MEKK3 PB1 HTS; bead flow cytometry, Alexa488-MEK5 binding to MEKK2 mutant; percent response, % at 10 µM; actives 2% (n = 5,900); in the data active = percent response mostly above about 71%, no sharp cut-off; inactive = mostly below about 38%;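 note: higher means compound restores mutant binding toward wildtype level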
MEKK3 confirm = MEKK3-MEK5 PB1 inhibition, single concentration confirmation; shares compounds with MEKK3 PB1 HTS; bead flow cytometry, Alexa488-MEK5 binding to MEKK3; stronger effect = lower value; binding response (% of control), % at 10 µM; actives 1.8% (n = 5,900); AID 1894;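 active = binding response below 72% of control, or above a set upper limit, though filed actives all read lower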
Of the large screens only hits and unclear results are named; the others gave an inactive call (follow-up assays come after a bar, where shown); ! = not confirmed by another sample; [ ] = dose if it differs, or a comment. Only some compounds are listed: those with a hit (about 3.2% of all), similar ones and a draw of the others.

Cc1nn(C(=O)CCC(=O)NCCc2ccccc2)c2ccccc12	none
Cc1ccc2nc(-c3ccccn3)cc(C(=O)NC3CCN(C)CC3)c2c1	none (no result: SKN-1 inh, NRP1-CendR mod)
CNC(=O)COC(=O)CNC(=O)c1cc(Cl)cc([N+](=O)[O-])c1	none
Cc1cccc(N2CCN(C(=O)c3cc(S(=O)(=O)N4CCCC4)cn3C)CC2)c1C	none
COc1ccc(S(=O)(=O)N2CC(C(=O)O)Oc3ccc(Cl)cc32)cc1 (stereo not drawn)	MEKK2 mut-MEK5 36.0 | MEKK2wt confirm inactive | MEKK2mut confirm inactive | MEKK3 confirm inactive
COc1cccc(CN2CCC2(C)C(=O)Nc2cccc(Oc3ccccc3)c2)c1F (stereo not drawn)	none (no result: MEKK2 mut-MEK5, MEKK2wt PB1 HTS, MEKK3 PB1 HTS)
COc1ccccc1NC(=O)CSc1nnc2ccc(-c3cccnc3)nn12	MEKK2 mut-MEK5 190 | MEKK2wt confirm inactive | MEKK2mut confirm inactive | MEKK3 confirm inactive
O=C(CNC(=O)N1CC(=O)Nc2ccccc21)Nc1ccc(F)c(Cl)c1	none
O=C(CCN1CCN(C/C=C/c2ccccc2)CC1)Nc1ccc(Cl)cc1	none
O=C(/C=C/c1ccc(F)cc1)NCCCN1CCN(CCCNC(=O)/C=C/c2ccc(F)cc2)CC1	MEKK2wt PB1 HTS 146.0 | MEKK2wt confirm inactive | MEKK2mut confirm inactive | MEKK3 confirm inactive
CCCn1nnc(NC(=O)c2sc3ccccc3c2Cl)n1	MEKK3 PB1 HTS 74[inhibitor] | MEKK2wt confirm inactive | MEKK2mut confirm inactive | MEKK3 confirm inactive
CN1CCN(C(=O)CN(C)S(=O)(=O)c2cc(Cl)ccc2Cl)CC1	none
C=CCn1c(=S)sc2c(=O)[nH]cnc21	MEKK3 PB1 HTS 133.0 | MEKK2wt confirm inactive | MEKK2mut confirm inactive | MEKK3 confirm inactive
Clc1ccc(/C=N/Nc2ccccn2)cc1	MEKK3 PB1 HTS 128 | MEKK2wt confirm inactive | MEKK2mut confirm inactive | MEKK3 confirm inactive
COc1ccc(S(=O)(=O)NC(C)C(=O)N2CCCC2)cc1C (stereo not drawn)	none
CC[C@H](C)[C@H]1CNC(=O)C(=O)N1CC1CCN(CCc2ccccc2)CC1	none (no result: MEKK2 mut-MEK5, MEKK2wt PB1 HTS, MEKK3 PB1 HTS)
CCc1nc(N2CCN(C(C)=O)CC2)c2c3c(sc2n1)CC(C(C)(C)C)CC3 (stereo not drawn)	none
Cc1cc(N2CCN(C)CC2)nc2ccc(NC(=S)NCc3cccs3)cc12	MEKK2wt PB1 HTS 141 | MEKK2wt confirm inactive | MEKK2mut confirm inactive | MEKK3 confirm inactive
CS(=O)(=O)NN1C(=O)c2ccccc2NC1c1ccccc1F (stereo not drawn)	none
c1ccc2[nH]c(-c3ccncc3)nc2c1	MEKK2wt PB1 HTS 46![inhibitor], MEKK3 PB1 HTS 42![inhibitor] | MEKK2wt confirm inactive | MEKK2mut confirm inactive | MEKK3 confirm inactive
Cc1cc[n+](C(C)C(=O)c2ccc(-c3ccccc3)cc2)cc1 (stereo not drawn)	MEKK2wt PB1 HTS 152 | MEKK2wt confirm inactive | MEKK2mut confirm inactive | MEKK3 confirm inactive
CC(C)n1cc(CN2CCN(C)C(CCO)C2)c2ccccc21 (stereo not drawn)	MEKK2 mut-MEK5 24 | MEKK2wt confirm inactive | MEKK2mut confirm inactive | MEKK3 confirm inactive
